Data from PubChem BioAssay AID1159580 (chemical genetic matrix, 2015).
Hit rate of the full screen: of about 5,500 compounds, about 2,000 (36%) were called active. About 18% were inconclusive and are not listed. Rule as the data show it: active = normalized growth mostly below about 0.91 (no sharp cut-off); inconclusive = no clear call, values can overlap the other calls; inactive = mostly above about 0.92. This is one part of the list.

Assay: chemical genetic growth profiling, strain panel (AID 1159580);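 also: tested at 20 µM; growth read once vehicle control cultures reached saturation at 30 °C; 1 = growth at the plate median or of vehicle wells; lower values mean less growth of the strain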
Settings: growth OD

Measured: normalized growth

CNC(=O)N(C)c1nnc(C(C)(C)C)s1
inactive: S. cerevisiae deletion strains, locus YJR075W, strain HOC1, hits give low values 1.02 | S. cerevisiae deletion strains, locus YKL009W, strain mrt4, hits give low values 1.04 | S. cerevisiae deletion strains, locus YKL068W, hits give low values 1.01 | S. cerevisiae deletion strains, locus YKL085W, strain MDH1 (second series), hits give low values 1.02 | S. cerevisiae deletion strains, locus YKL085W, strain MDH1, hits give low values 1.02 | S. cerevisiae deletion strains, locus YKL160W, strain elf1, hits give low values 0.992 | S. cerevisiae deletion strains, locus YKL190W, strain CNB1, hits give low values 1.01 | S. cerevisiae deletion strains, locus YKR001C, strain vps1, hits give low values 1.04 | S. cerevisiae deletion strains, locus YKR026C, strain gcn3, hits give low values 0.991 | S. cerevisiae deletion strains, locus YKR091W, strain srl3, hits give low values 0.974 | S. cerevisiae deletion strains, locus YLL001W, strain dnm1, hits give low values 0.988 | S. cerevisiae deletion strains, locus YLL026W, hits give low values 0.992 | S. cerevisiae deletion strains, locus YLL041C, strain sdh2, hits give low values 0.98 | S. cerevisiae deletion strains, locus YLR027C, strain aat2, hits give low values 0.973 | S. cerevisiae deletion strains, locus YLR039C, strain RIC1, hits give low values 1.07 | S. cerevisiae deletion strains, locus YLR058C, strain SHM2, hits give low values 1.01 | S. cerevisiae deletion strains, locus YLR102C, strain apc9, hits give low values 1.03 | S. cerevisiae deletion strains, locus YLR221C, strain rsa3, hits give low values 1.01 | S. cerevisiae deletion strains, locus YLR258W, strain gsy2, hits give low values 0.975 | S. cerevisiae deletion strains, locus YLR262C, strain YPT6 (second series), hits give low values 1.03 | S. cerevisiae deletion strains, locus YLR262C, strain YPT6, hits give low values 1.09 | S. cerevisiae deletion strains, locus YLR268W, strain sec22, hits give low values 1.02 | S. cerevisiae deletion strains, locus YLR320W, strain mms22, hits give low values 1.03 | S. cerevisiae deletion strains, locus YLR330W, strain CHS5, hits give low values 1.02 | S. cerevisiae deletion strains, locus YLR342W, strain FKS1 (second series), hits give low values 1.07 | S. cerevisiae deletion strains, locus YLR342W, strain FKS1, hits give low values 0.998 | S. cerevisiae deletion strains, locus YLR357W, strain rsc2, hits give low values 0.972 | S. cerevisiae deletion strains, locus YLR370C, strain arc18, hits give low values 0.983 | S. cerevisiae deletion strains, locus YLR371W, strain rom2, hits give low values 1.02 | S. cerevisiae deletion strains, locus YLR384C, strain iki3, hits give low values 1.01 | S. cerevisiae deletion strains, locus YLR418C, strain cdc73, hits give low values 1.09 | S. cerevisiae deletion strains, locus YML016C, strain PPZ1, hits give low values 1.01 | S. cerevisiae deletion strains, locus YML032C, strain rad52, hits give low values 1.01 | S. cerevisiae deletion strains, locus YML120C, strain ndi1, hits give low values 1.01 | S. cerevisiae deletion strains, locus YML124C, strain tub3, hits give low values 1.01 | S. cerevisiae deletion strains, locus YMR058W, strain fet3, hits give low values 0.977 | S. cerevisiae deletion strains, locus YMR078C, strain ctf18, hits give low values 1.02 | S. cerevisiae deletion strains, locus YMR125W, strain sto1, hits give low values 0.942 | S. cerevisiae deletion strains, locus YMR129W, hits give low values 0.998 | S. cerevisiae deletion strains, locus YMR205C, strain PFK2, hits give low values 0.969 | S. cerevisiae deletion strains, locus YMR223W, strain ubp8, hits give low values 1.02 | S. cerevisiae deletion strains, locus YMR231W, strain pep5, hits give low values 1.01 | S. cerevisiae deletion strains, locus YMR263W, strain SAP30, hits give low values 1.02 | S. cerevisiae deletion strains, locus YMR307W, strain GAS1, hits give low values 1.1 | S. cerevisiae deletion strains, locus YNL067W, strain RPL9B, hits give low values 1.02 | S. cerevisiae deletion strains, locus YNL071W, strain lat1, hits give low values 0.993 | S. cerevisiae deletion strains, locus YNL128W, strain TEP1, hits give low values 1.01 | S. cerevisiae deletion strains, locus YNL153C, strain GIM3, hits give low values 1.01 | S. cerevisiae deletion strains, locus YNL209W, strain ssb2, hits give low values 1.01 | S. cerevisiae deletion strains, locus YNL233W, strain BNI4, hits give low values 1.01 | S. cerevisiae deletion strains, locus YNL248C, strain rpa49, hits give low values 0.995 | S. cerevisiae deletion strains, locus YNL250W, strain rad50, hits give low values 1.02 | S. cerevisiae deletion strains, locus YNL271C, strain bni1, hits give low values 1.03 | S. cerevisiae deletion strains, locus YNL298W, strain CLA4, hits give low values 1.03 | S. cerevisiae deletion strains, locus YNL307C, strain MCK1, hits give low values 1.02 | S. cerevisiae deletion strains, locus YNL322C, strain KRE1 (second series), hits give low values 0.986 | S. cerevisiae deletion strains, locus YNL322C, strain KRE1, hits give low values 1.01 | S. cerevisiae deletion strains, locus YNR049C, strain mso1, hits give low values 0.974 | S. cerevisiae deletion strains, locus YNR052C, strain pop2, hits give low values 1.03 | S. cerevisiae deletion strains, locus YOL006C, strain TOP1, hits give low values 1.06 | S. cerevisiae deletion strains, locus YOL012C, strain htz1 1.29 | S. cerevisiae deletion strains, locus YOL147C, strain pex11, hits give low values 1.01 | S. cerevisiae deletion strains, locus YOR001W, strain rrp6, hits give low values 1.01 | S. cerevisiae deletion strains, locus YOR061W, strain CKA2, hits give low values 1.01 | S. cerevisiae deletion strains, locus YOR069W, strain VPS5, hits give low values 1 | S. cerevisiae deletion strains, locus YOR070C, strain gyp1, hits give low values 1 | S. cerevisiae deletion strains, locus YOR080W, strain dia2, hits give low values 0.998 | S. cerevisiae deletion strains, locus YOR083W, strain WHI5, hits give low values 0.991 | S. cerevisiae deletion strains, locus YOR106W, strain vam3, hits give low values 0.961 | S. cerevisiae deletion strains, locus YOR136W, strain idh2, hits give low values 1.01 | S. cerevisiae deletion strains, locus YOR144C, strain elg1, hits give low values 1.01 | S. cerevisiae deletion strains, locus YOR184W, strain ser1, hits give low values 1.04 | S. cerevisiae deletion strains, locus YOR265W, strain rbl2, hits give low values 0.994 | S. cerevisiae deletion strains, locus YOR270C, strain vph1, hits give low values 1.01 | S. cerevisiae deletion strains, locus YOR290C, strain snf2, hits give low values 0.959 | S. cerevisiae deletion strains, locus YOR316C, strain cot1, hits give low values 1.02 | S. cerevisiae deletion strains, locus YPL051W, strain arl3, hits give low values 1.01 | S. cerevisiae deletion strains, locus YPL055C, strain LGE1, hits give low values 1.03 | S. cerevisiae deletion strains, locus YPL078C, strain atp4, hits give low values 0.961 | S. cerevisiae deletion strains, locus YPL106C, strain sse1, hits give low values 1.02 | S. cerevisiae deletion strains, locus YPL240C, strain hsp82, hits give low values 0.994 | S. cerevisiae deletion strains, locus YPL241C, strain CIN2, hits give low values 1.02 | S. cerevisiae deletion strains, locus YPR119W, strain clb2, hits give low values 1.01 | S. cerevisiae deletion strains, locus YPR141C, strain kar3, hits give low values 1.02 | S. cerevisiae deletion strains, locus YPR163C, strain tif3, hits give low values 1.01 | S. cerevisiae deletion strains, locus YPR167C, strain met16, hits give low values 1.03 | S. cerevisiae deletion strains, strain wtn01, hits give low values 1.03 | S. cerevisiae strains, strain wild type, hits give low values 1.01
